Screens: PubChem, several laboratories
Rv3671c inh – Rv3671c serine protease inhibitors, primary screen, biochemical, fluorescence polarization, M. tuberculosis H37Rv; P9WHR9; inhibition, % at 5.96 µM; actives 0.048% (n = 320,000); AID 2606, 2010; in the data active = inhibition above about 38%;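 note: extracellular domain of Rv3671c used as enzyme; 0% = enzyme with DMSO and 100% = no enzyme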
GDH-TPI counter – GDH-TPI coupling enzyme inhibitors, primary screen, artefact control for M. tuberculosis FBA inhibitor project, biochemical, absorbance, full deck; GDH-TPI coupled enzyme counterscreen, NADH absorbance; inhibition, % at 4.8 µM; actives 1.2% (n = 360,000); AID 588335, 2011; in the data active = inhibition above about 30%;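 note: 0% = DMSO wells and 100% = wells lacking the enzyme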
RecA splice inh – Mtb RecA intein splicing inhibitors, primary screen, biochemical, fluorescence, HTS; cell-free RecA intein splicing; inhibition, % (concentration not given with the values); actives 0.75% (n = 290,000); AID 2221, 2009; in the data active = inhibition above about 30%;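 note: 0% = vehicle wells and 100% = reference inhibitor control wells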
Mtb UGM inh – M. tuberculosis UGM enzyme inhibitors, primary screen, biochemical, fluorescence polarization, single point; AID 504406, 2011; UDP-galactopyranose mutase (Mycobacterium tuberculosis (strain ATCC 25618 / H37Rv)), …; inhibition, % at 10 µM; purified UGM, fluorescence polarization probe displacement; actives 0.06% (n = 320,000); in the data active = inhibition above about 10%, passing the limit was not always enough
FBA Mtb inh – Mtb FBA enzyme inhibitors, primary screen, biochemical, fluorescence, strain H37Rv; inhibition, % at 1 µM; AID 588726, 2011; Fructose-bisphosphate aldolase (Mycobacterium tuberculosis (strain ATCC 25618 / H37Rv)), …; actives 2.3% (n = 360,000); purified M. tuberculosis FBA, fluorescence read-out; in the data active = inhibition above about 27%;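 note: 0% = vehicle and 100% = reference inhibitor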
Target sequence (P9WQA3 whole entry, looked up): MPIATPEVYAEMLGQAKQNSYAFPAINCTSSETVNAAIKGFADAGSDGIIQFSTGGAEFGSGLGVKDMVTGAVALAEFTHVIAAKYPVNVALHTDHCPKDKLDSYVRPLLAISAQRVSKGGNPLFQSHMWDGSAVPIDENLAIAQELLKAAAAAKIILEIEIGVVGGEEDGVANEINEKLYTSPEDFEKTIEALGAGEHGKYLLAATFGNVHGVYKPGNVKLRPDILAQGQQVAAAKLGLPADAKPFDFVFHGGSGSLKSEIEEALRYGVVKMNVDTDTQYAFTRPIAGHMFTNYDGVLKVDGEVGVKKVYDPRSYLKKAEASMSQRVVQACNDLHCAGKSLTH
Mtb bLac sens – beta-lactam sensitization of Mtb H37Rv, H37Rv; M. tuberculosis H37Rv growth with meropenem, percent inhibition; inhibition, % at 25 µM; actives 0.27% (n = 330,000); call rule not given here;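 note: growth measured after seven days incubation then overnight dye step; 0% = bacteria only wells and 100% = bacteria with antibiotic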
Numbers without * were called inactive; i = inactive; u = inconclusive; x = not tested or not shown; + = active, no number. Hits are enriched below; roughly 4% of the tested compounds scored in any of these assays.

SMILES	Rv3671c inh	GDH-TPI counter	RecA splice inh	Mtb UGM inh	FBA Mtb inh	Mtb bLac sens
Cc1ccc(C)c(NC(=S)Nc2cccc3cnccc23)c1	-12	2	2	3	6	6
C=CCOc1ccc(C2OC34CCCCC3C(C#N)(C#N)C2(C#N)C(=N)O4)cc1 (stereo unspecified)	7	4	-93	5	58*	-4
N#CCCN(C(=O)CSc1nc2nc(-c3cccs3)cc(C(F)(F)F)c2c(=O)[nH]1)c1ccccc1	-1	8	0	-1	13	1
CCCc1cc(=O)oc2cc(OCC(=O)NC(Cc3ccc(Cl)cc3)C(=O)O)ccc12 (stereo unspecified)	-5	2	-1	2	18	2
CC(OC(=O)c1ccc(C(C)(C)C)cc1)C(=O)NC1CCCCC1C (stereo unspecified)	-2	5	3	-1	3	-2
Cn1c2ccsc2c2ncn(Cc3ccccc3F)c(=O)c21	0	7	x	2	+	3
Cc1c(OC(C)C(=O)NCCCN2CCOCC2)ccc2c3c(c(=O)oc12)CCC3 (stereo unspecified)	-1	11	1	-4	18	-13
CC1(C(=O)O)Oc2cccnc2NC1=O (stereo unspecified)	2	1	-2	-1	1	1
O=C(Nc1ncc(Cc2cccc(C(F)(F)F)c2)s1)c1ccc(-c2cccc([N+](=O)[O-])c2)o1	-13	54*	0	4	0	97
N#C/C(=C\c1ccccc1)c1ccccn1	-4	8	-1	2	2	-7
OCCN=c1cc(-c2ccccc2)oc2ccc(Cl)cc12	-1	40*	-1	-1	2	71
O=C(Oc1cc2oc(=O)cc(-c3ccccc3)c2cc1Cl)C1CCCCC1	-1	16	-47	2	32*	-18
O=C(CCl)Nc1cn(-c2ccccc2)nc1-c1ccc(F)cc1	5	1	46*	0	1	100
O=C(Nc1cccc(C(F)(F)F)c1)c1ccc2sc([C@H]3C[C@H](O)[C@@H](CO)O3)nc2c1	x	12	x	x	0	x
Cc1ccc(NC(=O)COc2cccc(/C=C3\SC(=S)N(CCC(=O)O)C3=O)c2)cc1Cl	-19	4	31*	0	2	7
O=C1CCC(C(=O)OCc2nnc(-c3ccc(Cl)cc3)o2)=NN1	0	3	5	0	1	-3
O=C(C1CCN(S(=O)(=O)c2ccc(-n3cnnn3)cc2)CC1)N1CCCCC1	3	0	-3	0	-1	0
CCC1(C)Cc2ccccc2-c2nc3n(c(=O)c21)CCS3 (stereo unspecified)	5	-3	3	2	-2	4
COCCCNC(=O)C1CCN(S(=O)(=O)c2c(C)noc2/C=C\c2ccc(OC)cc2)CC1	-8	39*	x	0	-1	u
Cc1cccc(C(=O)NNC(=O)c2ccccc2Br)c1	4	-8	0	1	3	-5
COc1ccc(CNC(=O)C(=O)NCC2OCCN2S(=O)(=O)c2ccc(OC)cc2)cc1 (stereo unspecified)	6	2	2	1	2	-1
C=C(C)Cn1c2ccc(NC(=O)CCOCC)cc2c(=O)n1C	x	-5	x	x	+	x
CC(=O)Nc1nc2n(n1)C(c1ccc(F)cc1)C=C(c1ccccc1)N2 (stereo unspecified)	1	13	i	-3	17	7
COc1ccc(N=Nc2nc3cc(Br)c(Br)cc3n2C)c(OC)c1	16	6	x	34*	0	68
COc1cccc(/C=N/Nc2nn3cnnc3c3ccccc23)c1	-4	23	0	-3	1	18
SMILES	Rv3671c inh	GDH-TPI counter	RecA splice inh	Mtb UGM inh	FBA Mtb inh	Mtb bLac sens
BrC(=C\c1ccccc1)/C=N/Nc1ccc2nncn2n1	5	32*	3	0	-1	-3
CS(=O)(=O)Nc1nc2n(n1)C(c1ccccc1)C=C(c1ccc(Br)cc1)N2 (stereo unspecified)	-9	5	-220	-3	34*	97
CNc1cncc(-c2ccc(OCCCN(C)C)nc2)n1	x	14	x	x	+	x
CC1(C(=O)NS(=O)(=O)c2cccc(C#N)c2)CCN1C(=O)CC1CCCCC1 (stereo unspecified)	x	4	x	x	-1	x
Cc1cc(=O)oc2cc(OCC(=O)Nc3c(C)n(C)n(-c4ccccc4)c3=O)c(Cl)cc12	x	6	x	x	13	x
c1ccn2c(c1)nc1c2nc2ccccn21	-4	17	-246	1	+	u
CC1(C)Cc2c(c(N3CCCC3)nc3sc4c(N5CCN(CCO)CC5)ncnc4c23)CO1	-10	33*	x	0	10	14
CCOC(=O)c1ccc(-c2ccc(/C=N/NC(=O)Cc3nnc(N)s3)o2)cc1	-6	40*	x	3	21	0
C#CCOCCOCCOCCNc1nc(N2CCN(C(=O)CCCCCCCCCCNC(=O)[C@H](CCCCN)n3cc(C[C@@H](C)CC)nn3)CC2)nc(N2CCN(C(=O)CCCCCCCCCCNC(=O)[C@H](CCCCN)n3cc(C[C@@H](C)CC)nn3)CC2)n1	-13	-8	66*	-2	3	65
Cc1c(CC(=O)O)c(=O)oc2cc(OCc3ccc(F)cc3F)ccc12	-5	18	-1	-1	156*	0
COc1ccc(F)c(CN2CCC(n3nccc3NC(=O)C3CCOC3)CC2)c1 (stereo unspecified)	-8	2	2	0	0	u
Cc1ccccc1S(=O)(=O)/N=C(/Nc1c(C)n(C)n(-c2ccccc2)c1=O)c1ccccc1	4	-10	-1	0	-2	-1
COc1ccccc1OCc1cc(C(=O)N(C)CCC2CCCCO2)no1 (stereo unspecified)	-9	2	2	1	5	-18
O=C(N/N=C/c1ccc(OC(=O)c2ccc([N+](=O)[O-])cc2)cc1)c1cccnc1	-2	2	-1	0	-1	41
CC[C@@H]1C/C=C\Cc2ccccc2[C@@H](C(=O)C[C@H](O)CC(C)=O)OC1=O	-1	-2	x	0	-1	4
Cc1ccc(Cn2c(=N)c(S(=O)(=O)c3ccc(Br)cc3)cc3c(=O)n4ccccc4nc32)cc1	3	2	0	2	2	-12
Nc1ccc(C(=O)Nc2nc3ccccc3s2)cc1	0	34*	0	-1	6	1
